Where “and” joins values, the source holds several entries; their conditions need not be identical. Equal entries are not always repeated. In all, about 220,000 compounds went through this assay and about 16,000 (7.3%) were called active. Inconclusive results (about 25%) are left out. The call rests on the fitted dose curve; in most records, active means well fitted inhibition curve with a large enough effect (not every such curve was filed as active); inconclusive means small, poorly fitted or top-dose-only effect, or another doubt; inactive means no such curve, though single readings can be large or run the other way. The sample as a whole holds a higher share of actives than the screen did. Where a structure was tested more than once in an assay, its records may differ in their call.
These compounds were tested against Aldehyde dehydrogenase 1A1 (Homo sapiens) (UniProt P00352) (assay: qHTS Assay for Inhibitors of Aldehyde Dehydrogenase 1 (ALDH1A1)). Settings: Purified ALDH1A1, NADH fluorescence, propionaldehyde substrate; series mostly up to 75.3 µM; activity, negative = inhibition: at the top concentration.
Potency means the concentration at half of the fitted maximal effect.
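Wherever activity, negative = inhibition is given: plate controls were no enzyme wells and a reference inhibitor.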

Aldehyde dehydrogenase 1A1 (Homo sapiens), sequence (P00352 whole entry, looked up): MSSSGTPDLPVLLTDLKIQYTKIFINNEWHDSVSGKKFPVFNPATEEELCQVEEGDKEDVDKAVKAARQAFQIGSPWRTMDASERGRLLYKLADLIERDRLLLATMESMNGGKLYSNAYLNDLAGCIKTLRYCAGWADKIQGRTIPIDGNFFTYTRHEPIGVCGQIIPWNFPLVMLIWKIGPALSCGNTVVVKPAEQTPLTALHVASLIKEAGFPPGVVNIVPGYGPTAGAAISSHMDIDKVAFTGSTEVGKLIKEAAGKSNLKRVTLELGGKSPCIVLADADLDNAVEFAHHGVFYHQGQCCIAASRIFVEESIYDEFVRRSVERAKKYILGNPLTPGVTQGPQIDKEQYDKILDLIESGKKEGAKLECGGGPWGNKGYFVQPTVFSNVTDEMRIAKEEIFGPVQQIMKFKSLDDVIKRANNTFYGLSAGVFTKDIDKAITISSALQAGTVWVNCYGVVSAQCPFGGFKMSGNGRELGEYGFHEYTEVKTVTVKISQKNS

SMILES	activity, negative = inhibition	Potency
CC1=CC(=O)C2=C(C)C[C@H](O)[C@H]3[C@H](C)C(=O)O[C@@H]3C12 (stereo partly drawn)	-0.9% (inactive)	–
CCCCN1C2CCC1CC(OC(c1ccc(F)cc1)c1ccc(F)cc1)C2 (stereo not drawn)	4.41% (inactive)	–
COC1=C[C@@H]2[C@@H]3Cc4ccc(OC)c(O)c4[C@]2(CCN3C)CC1=O	0.364% (inactive)	–
C=CCSSCC=C	–	6.31 µM (active)
Cc1ccc(S(=O)(=O)O[C@H]2CN3CCC2CC3)cc1	4.24% [at 13.5 µM] (inactive)	–
C=CCN1C(=O)C2(C(C(=O)OCC)=C(N)Oc3c2c(=O)oc2ccccc32)c2ccccc21 (stereo not drawn)	–	0.398 µM (active)
C=CCN1CCC2(C)c3cc(O)ccc3CC1[C@@H]2C (stereo partly drawn)	0.265% (inactive)	–
CCCCC/C=C\C/C=C\C/C=C\C=C\[C@H](CCCC(=O)O)OO	–	inactive
CC1=C(C(=O)Nc2ccccc2)SCCO1	-8.55% (inactive)	–
O=C(Nc1cccc2ccccc12)N1CCC2(CC1)OCCO2	-5.72% (inactive)	–
CCCCC/C=C\C/C=C\C/C=C\C/C=C\CCCCCC(=O)NCCO	–	inactive and 14.1 µM (active)
CN(C)c1ccc(/C=C2\CC3C4CC=C5CC(O)CCC5(C)C4CCC3(C)C2=O)cc1 (stereo not drawn)	1.47% (inactive)	–
CC1CCCCN1Cc1cccnc1 (stereo not drawn)	-10.2% (inactive)	–
O=C(NCC(c1cccnc1)N1CCN(c2ccccc2)CC1)Oc1ccccc1 (stereo not drawn)	-6.2% (inactive)	–
CN(C)CCCN=Cc1c(O)n(Cc2ccco2)c(=O)[nH]c1=O	-1.51% (inactive)	–
COC1=C[C@]23CCCN2CCc2cc4c(cc2[C@@H]3[C@@H]1O)OCO4	-1.15% (inactive)	–
c1csc(CN2CC3(CCNCC3)C2)n1	0.181% (inactive)	–
COc1ccc(C2Oc3c(I)c(OC)cc(OC)c3CC2O)cc1OC (stereo not drawn)	9.99% (inactive)	–
COc1cc(-n2c(=S)[nH]c3ccc(C)cc3c2=O)c(Cl)cc1Cl	-5.27% (inactive)	–
Cc1cc(C)cc(NC(=S)NC2CC3CCCC(C2)N3Cc2cccs2)c1 (stereo not drawn)	-4.86% (inactive)	–
CC(C)n1c(=O)c(C=Nc2ccc(Br)cc2)c(O)n(Cc2ccco2)c1=O	–	14.1 µM (active)
CCOP(=O)(OCC)C(NC(=O)c1ccc(OC)cc1)C(Cl)(Cl)Cl (stereo not drawn)	2.96% (inactive)	–
CCCC[N+]1(C)C2CC(OC(=O)C(CO)c3ccccc3)CC1C1OC12 (stereo not drawn)	–	inactive
N[C@H](Cc1o[nH]c(=O)c1Cl)C(=O)O	5.09% (inactive)	–
CN(C)C(=O)Oc1cc(=O)n2c3c(cccc13)CCC2	-0.966% (inactive)	–
N#Cc1ccc(Cn2cc(C(=O)c3ccco3)c3ccccc32)cc1	-2.02% (inactive)	–
COc1ccc(CN2CCN(c3ccccc3F)CC2)c(OC)c1	-7.76% (inactive)	–

SMILES	activity, negative = inhibition	Potency
O=NO	–	inactive and 11.2 µM (active)
CNC(C)[C@@H](O)c1ccccc1 (stereo partly drawn)	-5.15% (inactive)	–
O=C1NC(=O)C(CCc2ccccn2)(Cc2cccc(Cl)c2Cl)C(=O)N1c1ccc(Br)cc1 (stereo not drawn)	2.63% (inactive)	–
Cc1ccc(N(C)C(=O)Oc2cccc3ccc(C)nc23)cc1	6.33% (inactive)	–
CC(=O)O[C@H]1CC[C@@]2(C)[C@@H](CC[C@H]3[C@H]2CC(=O)[C@]2(C)[C@@H]3C[C@@H](N3CC3)[C@H]2C(C)=O)C1	6.14% [at 13.5 µM] (inactive)	–
Cc1cc(C=C2C(=O)NC(=O)NC2=O)c(C)n1-c1ccncc1	–	14.1 µM (active)
COP(=O)(NS(=O)(=O)c1ccccc1)OC	10.1% (inactive)	–
CN(C)P(=S)(Nc1ccccc1)C(Cl)(Cl)Cl (stereo not drawn)	-9.21% (inactive)	–
Cc1ccc(-c2nn(CCC#N)cc2C(=O)O)cc1C	18.1% (inactive)	–
OC(Cn1c2ccccc2c2ccccc21)C[n+]1ccccc1 (stereo not drawn)	8.11% (inactive)	–
O=Cc1cn(Cc2ccc(F)cc2Cl)c2ccccc12	–	3.16 µM (active)
O=c1[nH]c(=O)n(Cc2ccccc2)c(O)c1/C=N/Nc1c(F)c(F)c(F)c(F)c1F	-0.117% (inactive)	–
CCNc1nc2[nH]c(=O)c3c(c2s1)OC(N)=C(C#N)C3c1cccs1 (stereo not drawn)	-7.74% (inactive)	–
CCCCC/C=C\C/C=C\C/C=C\CCCCCCC(=O)NCCO	–	inactive
CCCCC#N	3.32% (inactive)	–
C1CC[C@H]([C@@]23C[C@H](C[C@H]4CCCN[C@H]42)[C@@H]2CCCCN2C3)NC1	5.48% (inactive)	–
C[C@@]1([C@@H](NP(=O)(c2ccccc2)c2ccccc2)c2ccccc2)C[C@H]1CCO	–	inactive
CCCn1c(C(=O)c2ccccc2OC)nc2ccccc21	-12.3% (inactive)	–
Nc1ccc(C(=O)N/N=C2/CN3CCC2CC3)cc1	-2.99% (inactive)	–
C[C@@]12CC[C@H](O)C[C@@H]1CC[C@@H]1[C@@H]2CC[C@@]2(C)[C@@H](C3=CC(=O)OC3)[C@H](O)C[C@]12O	23.8% [at 13.5 µM] (inactive)	–
Clc1ccc2nc3c(c(-c4ccccc4)c2c1)CNCC3	11.2% (inactive)	–
C[C@H]1CC[C@@]2(NC1)O[C@@H]1C[C@H]3[C@@H]4CC=C5C[C@@H](O)CC[C@]5(C)[C@@H]4CC[C@]3(C)[C@@H]1[C@@H]2C	6.18% [at 20.9 µM] (inactive)	–
NCC[Se][Se]CCN	–	3.55 µM (active)
CCN(CC)C(=O)c1ccc(NC(=O)c2cc(-n3cnnc3)ccc2Cl)cc1	–	25.1 µM (active)
CCOP(=O)(OCC)C(NC(=O)c1ccc(C)cc1)C(Cl)(Cl)Cl (stereo not drawn)	0.637% (inactive)	–
CCN(CC)P(=O)(Oc1cccc(C)c1)N(CC)CC	2.46% (inactive)	–
